Hits are enriched below; roughly 9.2% of the tested compounds scored in any of these assays.
SMN2 splice up: qHTS Assay for Enhancers of SMN2 Splice Variant Expression | HEK293 SMN2-luciferase splicing reporter, luminescence, 30-36 h | Potency, µM (doses to about 46.1 µM), for inactives: top-dose activity change, positive = activation, most hits filed as activators | 210,000 tested, 2.8% active | AID 1458, 2008; further: % of control where 0% means no effect; nearly all actives have a fitted effect of over 55% in size
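qHTS luciferase splicing reporter: luminescence rises when SMN2 exon 7 is included in transfected HEK293 cells. Compound exposure lasted 30-36 h at 37C, with 4.5 mM final sodium butyrate as control, followed by a ONE-Glo read.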
Rab9 promoter act: qHTS Assay for Rab9 Promoter Activators; Huh7 Rab9 promoter-luciferase reporter, luminescence, 24 h; Potency, µM (titrated, usually from 9.22 µM), inactives show at the top dose activation, negative = inhibition, most hits filed as activators; 320,000 tested, 2.8% active; further: % of control where 0% means no effect; nearly all actives have a fitted effect of over 60% in size
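Luminescence from Amplite-detected luciferase (10 minutes, ambient) reports Rab9 promoter activation. Before that, stable Rab9-luciferase Huh7 cells (1500/well, reduced-serum OP-MEM I plus 10% FBS) were exposed to compound for 24 hours at 37C.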
ELG1 genotoxic: qHTS screen for small molecules that induce genotoxicity in human embryonic kidney (HEK293T) cells expressing luciferase-tagged ELG1; HEK293T ELG1-luciferase reporter, luminescence, 16 h; Potency, µM (top dose mostly 46 µM), inactives show top-dose activity change, positive = activation, actives largely listed as activators; 330,000 tested, 1.3% active; further: % of control where 0% means no effect; nearly all actives have a fitted effect of over 60% in size
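ELG1-luciferase HEK293T cells, 2,000/well; compound pinned in; 16 hr, 37 °C, 5% CO2; ONE-Glo, 30 min RT; luminescence on CCD imager.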
FLuc counter: qHTS profiling assay for firefly luciferase inhibitor/activator using purifed enzyme and Km concentrations of substrates (counterscreen for miR-21 project). purified FLuc, Km substrates, luminescence inhibition. 360,000 tested, 6.9% active. Potency, µM (series often up to 57.5 µM), for the others: at the top dose activity change, negative = inhibition, usual class: inhibitors. AID 588342, 2011;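 further: plate controls were vehicle for no effect and reference inhibitor for full effect; nearly all actives have a fitted effect of over 55% in size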
Target sequence (P08659 whole entry, looked up): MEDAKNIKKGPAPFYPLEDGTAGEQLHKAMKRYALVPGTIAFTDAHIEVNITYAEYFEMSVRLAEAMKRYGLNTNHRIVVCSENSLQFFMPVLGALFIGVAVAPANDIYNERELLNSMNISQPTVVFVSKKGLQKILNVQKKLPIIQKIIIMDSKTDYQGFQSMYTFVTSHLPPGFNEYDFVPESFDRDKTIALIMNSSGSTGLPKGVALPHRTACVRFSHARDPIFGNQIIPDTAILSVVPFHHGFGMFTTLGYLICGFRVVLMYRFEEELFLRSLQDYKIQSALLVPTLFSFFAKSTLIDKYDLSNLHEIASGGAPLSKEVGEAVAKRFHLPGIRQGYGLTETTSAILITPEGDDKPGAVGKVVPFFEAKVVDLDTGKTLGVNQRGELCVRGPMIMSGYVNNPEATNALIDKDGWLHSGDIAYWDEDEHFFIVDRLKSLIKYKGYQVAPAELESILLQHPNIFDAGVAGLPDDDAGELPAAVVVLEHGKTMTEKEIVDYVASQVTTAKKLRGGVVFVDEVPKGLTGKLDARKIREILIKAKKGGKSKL
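Purified P. pyralis luciferase, 10 nM final, with Km-level 10 uM D-luciferin and 10 uM ATP in 50 mM Tris acetate pH 7.5, 10 mM Mg acetate, 0.01% Tween-20, 0.05% BSA; 6-point qHTS titration about 60 µM downward; luminescence read.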
NPC1 promoter act: qHTS Assay for NPC1 Promoter Activators; Potency, µM (series often up to 9.22 µM), for inactives: at the highest dose activation, most hits filed as activators; Huh7 NPC1 promoter luciferase reporter, 24 h; 320,000 tested, 2.4% active; further: % of control where 0% means no effect; nearly all actives have a fitted effect of over 60% in size
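In 1536-well qHTS, Huh7 cells harboring an NPC1 promoter–luciferase construct received compound for 24 h; activation was quantified by luminescence following luciferase reagent addition.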
ELG1 DNA repair: qHTS screen for small molecules that inhibit ELG1-dependent DNA repair in human embryonic kidney (HEK293T) cells expressing luciferase-tagged ELG1; HEK293T ELG1-luciferase reporter, luminescence, 16 h; DNA damage induced by 5-fluorouridine; Potency, µM (doses to about 46.1 µM), without a hit: top-dose activity change, negative = inhibition, hits mostly inhibitors; 330,000 tested, 2.3% active; further: on the % scale 0 is the no-effect control and ±100 the full control effect; nearly all actives have a fitted effect of over 55% in size
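5-Fluorouridine DNA damage + compound/DMSO, 2,000 cells/well, 16 h, 37 °C/5% CO2. ONE-Glo, 30 min RT, luminescence. Readout = decrease in reporter signal.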
The depositor's hits bear a star. The call rests on the fitted dose curve; in most records, active means well fitted curve in the direction sought with a large enough effect; inconclusive means small, poorly fitted or top-dose-only effect, or another doubt; inactive means no such curve, though single readings can be large; an effect the other way counts as inactive or inconclusive. Potency means the concentration at half of the fitted maximal effect.

What do the screens show for `CC(=O)Nc1ccc(C2=NNC(=NCC3CCCO3)SC2)cc1` (stereo not drawn)?
Rab9 promoter act: 16%; ELG1 genotoxic: 2%; FLuc counter: -19%; NPC1 promoter act: 11%; ELG1 DNA repair: inconclusive

Results for Cc1ccc(NC(=O)Nc2ncccc2C)cc1 ?
SMN2 splice up: 10µM*; Rab9 promoter act: 2µM*; ELG1 genotoxic: 28%; FLuc counter: 7.6µM*; NPC1 promoter act: 2.8µM*; ELG1 DNA repair: inconclusive

How did Cc1ccc(-c2cc3ncc4c(n3n2)-c2ccccc2OC4)cc1 do in these assays?
SMN2 splice up: 20%; FLuc counter: inconclusive

What do the screens show for `Cc1c(CC(=O)NCCc2ccccc2)c(=O)oc2c(C)c3occ(C(C)(C)C)c3cc12`?
SMN2 splice up: -1%; FLuc counter: -2%

What do the screens show for `CC(C)(C)OC(=O)N/N=C\c1ccc(OC(=O)c2ccco2)cc1`?
SMN2 splice up: inconclusive; Rab9 promoter act: 4µM*; ELG1 genotoxic: inconclusive; FLuc counter: 2%; NPC1 promoter act: inconclusive; ELG1 DNA repair: inconclusive

How did COc1ccc(C2=CC(c3cc(Br)ccc3F)n3c(nc4ccccc43)N2)cc1 (stereo not drawn) do in these assays?
FLuc counter: 4.3µM*

Results for O=C(NP(=O)(N1CCOCC1)N1CCOCC1)C1=C(N2CCOCC2)/C(=C\c2ccccc2)CC1 ?
SMN2 splice up: 5%; Rab9 promoter act: -2%; ELG1 genotoxic: 4%; FLuc counter: -20%; NPC1 promoter act: 0%; ELG1 DNA repair: 8%

How did CCOC(=O)c1sc2ccccc2c1S(=O)(=O)N1CCN(c2cccc(OC)c2)CC1 do in these assays?
FLuc counter: -6%

How did COc1ccc(N2CC(C(=O)N/N=C/c3ccc(C)cc3)CC2=O)cc1 (stereo not drawn) do in these assays?
SMN2 splice up: -22%; Rab9 promoter act: -30%; ELG1 genotoxic: 2%; FLuc counter: -1%; NPC1 promoter act: -30%; ELG1 DNA repair: -10%

Results for COc1ccc(NC(=O)COc2cccc3c2CCNC3=O)cc1 ?
Rab9 promoter act: -3%; ELG1 genotoxic: inconclusive; FLuc counter: -8%; NPC1 promoter act: 2%; ELG1 DNA repair: 28%

Results for O=C(CC1C(=O)N(c2ccc(F)cc2)C(=O)N1Cc1cccnc1)Nc1ccc(F)cc1 (stereo not drawn) ?
FLuc counter: -6%

Results for Cc1ccc2c(Cl)c(C(=O)N/N=C/c3cccn3C)sc2c1 ?
SMN2 splice up: 13µM*; Rab9 promoter act: inconclusive; ELG1 genotoxic: inconclusive; FLuc counter: inconclusive; NPC1 promoter act: 15%; ELG1 DNA repair: inconclusive

Results for COc1cccc(OCc2cc(/C=N/NC(=O)c3ccn[nH]3)ccc2OC)c1 ?
SMN2 splice up: 19%; Rab9 promoter act: 13%; ELG1 genotoxic: 8%; FLuc counter: 15µM*; NPC1 promoter act: 20%; ELG1 DNA repair: 7%

How did COCCN1CCN(C(=O)C2CCC(=O)N(CCc3ccccc3)C2)CC1 (stereo not drawn) do in these assays?
Rab9 promoter act: -1%; ELG1 genotoxic: 6%; FLuc counter: -4%; NPC1 promoter act: 4%; ELG1 DNA repair: -5%

Results for CC(=O)c1c(C)[nH]c(C(=O)N2CCN(c3ccc(F)cc3)CC2)c1C ?
SMN2 splice up: -24%; Rab9 promoter act: 2%; ELG1 genotoxic: -2%; FLuc counter: -1%; NPC1 promoter act: 1%; ELG1 DNA repair: -8%

How did CN1CCN(c2ccc(NC(=O)Cc3ccccc3)cc2)CC1 do in these assays?
SMN2 splice up: 17%; Rab9 promoter act: inconclusive; ELG1 genotoxic: 12µM*; FLuc counter: 19µM*; NPC1 promoter act: inconclusive; ELG1 DNA repair: inconclusive

What do the screens show for `CC(c1ccccc1)N1CC(C(=O)Nc2ccc(F)cc2)CC1=O` (stereo not drawn)?
Rab9 promoter act: -2%; ELG1 genotoxic: -2%; FLuc counter: 1%; NPC1 promoter act: -8%; ELG1 DNA repair: 19%

Results for Cc1ccc(-c2cn3c(n2)sc2cc(C(=O)NC4CCCCC4)ccc23)cc1 ?
FLuc counter: 0%

Results for Cc1cc(C)c(NC(=O)Cn2c(=O)n(CCC(C)C)c(=O)c3cccnc32)c(C)c1 ?
SMN2 splice up: 2%; FLuc counter: -4%

Results for Cc1ccc(C(=O)COC(=O)c2cccc(NC(=O)c3ccc(Cl)cc3Cl)c2)cc1 ?
SMN2 splice up: inconclusive; FLuc counter: 0.85µM*

Results for CC1(C)Cc2c(sc(NC(=O)C(=O)N3CCCC3)c2C(N)=O)CO1 ?
Rab9 promoter act: 5%; ELG1 genotoxic: 10%; FLuc counter: 0%; NPC1 promoter act: -1%; ELG1 DNA repair: 6%

What do the screens show for `Cc1ccc(C)c(N2CCN(C(=O)C34CC5CC(C3)CC(n3nnc(C)n3)(C5)C4)CC2)c1`?
Rab9 promoter act: -16%; ELG1 genotoxic: -11%; FLuc counter: 2%; NPC1 promoter act: -13%; ELG1 DNA repair: 21µM*

What do the screens show for `COc1ccccc1/C=C/C(=O)c1ccccc1`?
Rab9 promoter act: inconclusive; ELG1 genotoxic: inconclusive; FLuc counter: 1.9µM*; NPC1 promoter act: inconclusive; ELG1 DNA repair: inconclusive

Results for CCc1nnc(SCC(=O)N2CCCC(N3CCN(c4ccccc4C)CC3)C2)o1 (stereo not drawn) ?
Rab9 promoter act: 2%; ELG1 genotoxic: -13%; FLuc counter: -1%; NPC1 promoter act: -1%; ELG1 DNA repair: -9%

How did Cc1cc(C)cc(NC(=O)CCn2c(=O)c3cccn3c3ccccc32)c1 do in these assays?
Rab9 promoter act: -24%; ELG1 genotoxic: -9%; FLuc counter: -1%; NPC1 promoter act: -29%; ELG1 DNA repair: -15%

What do the screens show for `Cc1ccc2nc(NC(=O)c3ccc(-c4nc5ccccc5s4)s3)sc2c1`?
SMN2 splice up: 15%; Rab9 promoter act: -4%; ELG1 genotoxic: 16µM*; FLuc counter: 13µM*; NPC1 promoter act: -2%; ELG1 DNA repair: inconclusive

Results for CC(Oc1ccccc1)C(=O)NC1=NCCS1 (stereo not drawn) ?
SMN2 splice up: 14µM*; Rab9 promoter act: 3.2µM*; ELG1 genotoxic: inconclusive; FLuc counter: 15µM*; NPC1 promoter act: inconclusive; ELG1 DNA repair: inconclusive

What do the screens show for `CCOc1ccc(-n2cc(-c3ccccc3)c3c(NC4CCCC4)ncnc32)cc1`?
FLuc counter: -8%

Results for COc1cc(CC(NC(C)=O)C(=O)NC2CCN(c3nc(C)cc(C)c3C#N)CC2)cc(OC)c1 (stereo not drawn) ?
SMN2 splice up: -14%; Rab9 promoter act: 6%; ELG1 genotoxic: 0%; FLuc counter: 5%; NPC1 promoter act: -1%; ELG1 DNA repair: -10%
